JMJD2E inh: JMJD2E (human) inhibition | 230,000 tested, 1.6% active | AID 2147 | Potency, µM (series often up to 57.1 µM), for the others: at the highest dose activity change, negative = inhibition, actives largely listed as inhibitors | B2RXH2 | JMJD2E catalytic domain, FDH-coupled NADH fluorescence (FDH is formaldehyde dehydrogenase);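 also: 0% = wells with enzyme and -100% = buffer wells without enzyme; nearly all actives have a fitted effect of over 50% in size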
HPGD inh: HPGD (human) dehydrogenase inhibition. purified HPGD, NADH fluorescence kinetic, PGE2 substrate. Potency, µM, for inactives: at the highest dose activity change, negative = inhibition, usual class: inhibitors. 150,000 tested, 4.3% active. AID 894; also: % is scaled to controls: 0 for no effect and ±100 for the full control effect
Target sequence (P15428 whole entry, looked up): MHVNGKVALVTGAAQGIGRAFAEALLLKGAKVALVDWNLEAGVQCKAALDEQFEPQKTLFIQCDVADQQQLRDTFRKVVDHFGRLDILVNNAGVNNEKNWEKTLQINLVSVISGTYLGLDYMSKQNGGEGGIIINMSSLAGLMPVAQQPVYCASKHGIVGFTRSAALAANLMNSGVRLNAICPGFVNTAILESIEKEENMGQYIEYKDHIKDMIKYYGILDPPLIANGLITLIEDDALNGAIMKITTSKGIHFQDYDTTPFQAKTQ
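NADH formation kinetics: reaction with 30 uM PGE2 and 1 mM NAD+ (final), 20 nM enzyme, Tris-HCl pH 8 with Tween 20, after 15 min compound preincubation at room temperature. Fluorescence change, last versus first of five reads.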
ALDH1A1 block: blocks purified human ALDH1A1 activity | P00352 | Purified ALDH1A1, NADH fluorescence, propionaldehyde substrate | Potency, µM (titrated, usually from 75.3 µM), for inactives: top-dose activity, negative = inhibition, actives largely listed as inhibitors | 220,000 tested, 7.3% active | AID 1030;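 also: plate controls were no enzyme wells and a reference inhibitor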
HTT ATP protect: protects HTT-Q103 PC12 cells, measured by ATP; PC12 HTT-Q103 induced, cytoprotection, ATP luminescence, 40 h; Potency, µM (doses to about 56.4 µM), without a hit: cytoprotection (ATP increase), most hits filed as activators; 230,000 tested, 0.14% active; active = well fitted curve in the direction sought with a large enough effect; inconclusive = small, poorly fitted or top-dose-only effect, or another doubt; inactive = no such curve, though single readings can be large; an effect the other way counts as inactive or inconclusive; also: % of control where 0% means no effect; nearly all actives have a fitted effect of over 45% in size
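Compounds were screened for protection of PC12 cells against cell death after tebufenozide induction (100 nM final) of mutant Huntingtin exon 1 (Q103) fused to GFP.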
HTT aggregate: mutant huntingtin aggregation inhibition | PC12 HttQ103-GFP aggregates, Acumen cytometry, 40 h | Potency, µM (series often up to 46.1 µM), inactives show top-dose activity change, negative = inhibition, usual class: inhibitors | 220,000 tested, 1.1% active | AID 1688; active = well fitted curve in the direction sought with a large enough effect; inconclusive = small, poorly fitted or top-dose-only effect, or another doubt; inactive = no such curve, though single readings can be large; an effect the other way counts as inactive or inconclusive; also: % is scaled to controls: 0 for no effect and ±100 for the full control effect; nearly all actives have a fitted effect of over 60% in size
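Huntingtin Q103 exon 1–GFP aggregates in induced PC12 cells (100 nM tebufenozide) were quantified by cytometry from lysates, with compounds dosed in titration.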
LMNA splice mod: LMNA splicing modulation | Potency, µM (series often up to 46.1 µM), inactives show top-dose ratio change, negative = inhibition, usual class: inhibitors | AID 1487 | HeLa LMNA splicing GFP/RFP minigene ratio, 48 h | 200,000 tested, 0.01% active; active = well fitted inhibition curve with a large enough effect in the signal ratio, with a control signal flat, not every such curve was filed as active; inconclusive = small, poorly fitted or top-dose-only effect, or effect the other way, or a change in a side signal; the % refers to the signal ratio; also: % is scaled to controls: 0 for no effect and ±100 for the full control effect
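S3 HeLa stable clones carrying a lamin A-EGFP splicing minigene plus DsRed2 were seeded at 600 cells/well in Opti-MEM with 2% FBS, pin-dosed and incubated 48 h at 37°C. Acumen cytometry (488 nm) gave the GFP/RFP total-intensity ratio.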
* hit, by the source's call; u = inconclusive; x = no result given; [ ] = remark or other dose. Only some compounds are listed: those with a hit (about 9.2% of all), similar ones and a draw of the others. Unless noted, calls follow the shape of the dose curve; as a rule, active = well fitted inhibition curve with a large enough effect (not every such curve was filed as active); inconclusive = small, poorly fitted or top-dose-only effect, or another doubt; inactive = no such curve, though single readings can be large or run the other way. Potency is read from the fitted curve at half-maximal effect.

SMILES | JMJD2E inh | HPGD inh | ALDH1A1 block | HTT ATP protect | HTT aggregate | LMNA splice mod
Fc1ccccc1CN1CCCN(C(=S)Nc2cccc(Cl)c2)C1 | 29.0% | x | u | -24.8% | -10.4% | x
Clc1ccc(-c2nc3ccncc3[nH]2)cc1 | u | u | 11.2µM* | -27.8%[10 µM] | 0.1% | -9.4%
N#Cc1cc([N+](=O)[O-])ccc1NC(=O)COC(=O)C12CC3CC(CC(C3)C1)C2 | -0.7% | x | 22.4µM* | -8.5% | -17.7% | x
COc1ccc2c(c1)CCc1c(C(=O)N3CCCc4ccccc43)noc1-2 | -4.1% | -22.5% | 4.47µM* | 3.4%[10 µM] | -17.6% | u
Cc1onc(-c2ccccc2)c1C(=O)NC(=S)NNC(=O)c1ccc(O)cc1O | 11.2µM* | -19.7% | u | x | u | -29.2%
O=C(NC(=S)Nc1cc(-c2nc3ccccc3[nH]2)ccc1Cl)c1ccc2c(c1)OCO2 | u | 20µM* | 8.91µM* | x | -24.8% | -11.8%
COCCOC(=O)C1=C(C)NC(=O)NC1c1cccs1 (stereo not drawn) | 1.9% | -12.6% | 3.8% | -31.7% | -6.2% | 18.9%
CCCCc1ccc(/C=C(\C#N)C(N)=S)s1 | -17.2% | x | u | -6.2%[10 µM] | -5.9%[9.22 µM] | 7.2%[46 µM]
C=CCOC(=O)N[C@H](C[N+](=O)[O-])c1ccccc1 | 1.3% | -11.0% | 9.1% | u | x | x
CCc1nn2c(NCCOC)cc(C)nc2c1-c1ccc(F)cc1 | u | x | u | -52.2% | -32.7% | 0.8%[9.22 µM]
N#CC(C#N)=C1C=CC=CN1/C(=C\c1ccco1)C(=O)c1ccc(-c2ccccc2)cc1 | -7.6% | -25.9% | -15.1% | 4.4%[10 µM] | 7.08µM* | u
O=C(O)CNS(=O)(=O)c1cc(Cl)c(Cl)cc1Cl | 8.2% | -13.0% | 15.5% | 18.5% | 14.8% | -1.4%
O=[N+]([O-])c1cc(Cc2cc([N+](=O)[O-])c3cccnc3c2O)c(O)c2ncccc12 | x | -11.9% | u | -18.0%[10 µM] | x | x
Cc1ccc(C)c(S(=O)(=O)Nc2ccc3scnc3c2)c1 | -0.1% | -16.9% | 1.78µM* | -58.1% | -21.7% | -22.0%
Cn1cc(-c2nc3cnc(N4CCNCC4)nc3n(C3CC3)c2=O)c2ccccc21 | x | x | u | -36.7% | x | u
O=C(CSCc1ccccc1)Nc1ccc(F)cc1F | 0.5% | x | 23.8µM* | 16.3% | 20.7% | x
S=C(NNc1cccc(Cl)c1)NC1CCCCC1 | 2.9% | x | 25.1µM* | 0.2% | -6.6% | u
O=C(CN1C(=O)c2cccc3cccc(c23)C1=O)N1CCN(Cc2ccc3c(c2)OCO3)CC1 | u | -22.8% | u | 19.6%[10 µM] | 17.8µM* | -22.2%
COc1ccc(NS(=O)(=O)c2ccc(N3CCCC3)c(NC(=S)Nc3ccc(SC(F)F)cc3)c2)cc1 | 3.1% | 3.55µM* | 3.55µM* | 24.2%[10 µM] | -5.0% | u
COc1ccc(O)c(C(=O)c2coc(=N)c(C(=O)Nc3ccc(SC(F)F)cc3)c2)c1 | u | x | u | -145.9% | u | -1.6%[9.22 µM]
Cc1cccc(NC(=O)CCC(=O)N/N=C/c2cc([N+](=O)[O-])ccc2O)c1 | 10µM* | -21.2% | -6.5% | 16.7%[10 µM] | -27.8% | -28.6%
C=C[C@@H](C1=CC(=O)C(OC)=C(OC)C1=O)c1ccccc1 | u | 20µM* | -10.1% | u | x | x
CCCCCCCCNc1ncnc2ccccc12 | 2.1% | -8.6% | -2.9% | -8.4% | x | u
N#Cc1cccc(-c2ccc3ncnc(NCc4ccccc4)c3c2)c1 | x | x | u | -38.0% | x | u
O=C(O)[C@@H]1CCCN1 | x | -4.6% | 11.4%[13.5 µM] | -4.1%[10 µM] | -13.9% | u
CCN1CCC(=NNC(=O)CC23CC4CC(CC(C4)C2)C3)CC1 | 46.1% | -12.8% | 1.78µM* | -24.2% | 6.1% | 7.7%
Cn1c(SCC(=O)NNC(=S)Nc2ccccc2)nnc1-c1ccccc1 | 5.4% | x | x | 25.2%[10 µM] | 24.3%[9.22 µM] | x

Screening data as filed in PubChem BioAssay.
